Activity calls are given as the source filed them. How the source made its calls: active means hit-call score of the fitted dose curve at least 0.9, where 1 is the maximum; inactive means score below 0.9.
The compounds below were run against Estrogen receptor (Homo sapiens) (UniProt P03372) (assay: CCTE_Deisenroth_AIME_384WELL_LUC_Shift: CCTE's 384-well Estrogen Receptor Transactivation Assay with AIME metabolic competence data shift (ERTA luciferase; difference in metabolism positive and negative), Deisenroth Lab (AID 2284041);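 further: shift is response with S9 minus without S9 so positive means metabolism raised ER signal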).
Experimental: CCTE_Deisenroth_AIME_384WELL (AIME metabolism assay) is a cell-based, single-readout assay that uses VM7Luc4E2, a human mammary gland/breast cell line, with measurements taken at 24 hour after chemical dosing in a 384-well plate.CCTE_Deisenroth_AIME_384WELL_LUC_Shift is one of two analysis components calculated from the CCTE_Deisenroth_AIME_384WELL assay. […] AIME is optimized to impart phase I hepatic metabolism using phenobarbital/beta-naphthoflavone induced hepatic S9 from male Sprague Dawley rats. Parent chemicals are incubated for 2 hours in the AIME assay prior to transfer to the VM7Luc ERTA assay plate. […] The metabolic curve shift response is defined as the pairwise difference between the positive (AEID 2488) and negative (AEID 2490) normalized response values at each concentration for a given chemical across replicate experiments. The pairwise differences form the basis for a concentration-response curve. Standard curve fit analysis identfiied chemicals where the calculated shift was greater than the shift-derived baseline cutoff. A positive hit designation in this endpoint indicates a significant shift trend in the positive direction for bioactivation.
The AIME procedure consists of a preparative "pre-stamping" step using a barium chloride/poly-L-lysine (PLL) solution followed by "stamping" the lid in alginate-hepatic S9 (metabolism positive) or alginate-water (metabolism negative) to form microspheres. Once stamping is completed, the AIME lids are placed in duplicate microplates (metabolism positive or negative) containing chemical solutions and incubated for two hours to facilitate metabolic reactions. The conditioned medium, containing parent chemical or metabolites, is then transferred to the cell-based VM7Luc Estrogen Receptor Transactivation Assay (ERTA) for 24 hours. A typical experimental design tests a 10-point concentration series (0.002 - 200 uM) for 8 compounds (96-well format)1 or 32 compounds (384-well format)2 in single technical replicate. AIME assay controls include trans-stilbene (bioactivated control) and ethylparaben (bioinactivated control). ERTA assay plate controls include 17-beta estradiol (positive control) and DMSO (solvent control). Experiments typically comprise a minimum of four experimental replicates (n=4).

Chain of Estrogen receptor (Homo sapiens) (P03372 whole entry, looked up): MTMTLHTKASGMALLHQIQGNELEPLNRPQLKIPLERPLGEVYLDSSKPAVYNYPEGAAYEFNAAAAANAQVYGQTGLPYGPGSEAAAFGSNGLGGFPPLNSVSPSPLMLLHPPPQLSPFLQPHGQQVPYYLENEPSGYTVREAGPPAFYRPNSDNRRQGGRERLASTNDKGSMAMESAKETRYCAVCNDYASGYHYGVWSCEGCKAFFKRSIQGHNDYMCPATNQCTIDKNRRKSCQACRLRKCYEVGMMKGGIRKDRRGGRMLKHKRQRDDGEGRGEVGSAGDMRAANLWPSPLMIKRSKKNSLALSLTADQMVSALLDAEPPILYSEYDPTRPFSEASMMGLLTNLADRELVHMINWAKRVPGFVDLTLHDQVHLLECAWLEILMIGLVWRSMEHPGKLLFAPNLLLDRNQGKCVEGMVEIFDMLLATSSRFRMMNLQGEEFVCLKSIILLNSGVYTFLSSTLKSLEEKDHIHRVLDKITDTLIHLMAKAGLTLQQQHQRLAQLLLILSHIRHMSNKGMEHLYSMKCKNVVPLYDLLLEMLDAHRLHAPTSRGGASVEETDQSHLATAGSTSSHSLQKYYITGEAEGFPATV

Row | SMILES | AC50 | outcome
1 | O=c1c(O)c(-c2ccc(O)c(O)c2)oc2cc(O)cc(O)c12 | 13.5 µM (active) | 
2 | CNC(=O)[C@H]1O[C@@H](n2cnc3c(NCc4cc(Cl)ccc4OCc4cc(C)no4)ncnc32)[C@H](O)[C@@H]1N |  | inactive
3 | CC(=O)Oc1ccccc1C(=O)O |  | inactive
4 | CCCCCCCCCCO |  | inactive
5 | Clc1cc(Cl)c(Cl)cc1Cl |  | inactive
6 | CC1(C)NC(=O)NC1=O |  | inactive
7 | Cc1ccc(N(C)C)cc1 |  | inactive
8 | CCCCOC(=O)CCCCCCCCC(=O)OCCCC |  | inactive
9 | CCNc1cccc(C)c1 |  | inactive
10 | CC1(C)CC(N=C=O)CC(C)(CN=C=O)C1 (centres undefined) |  | inactive
11 | C[Si]1(C)O[Si](C)(C)O[Si](C)(C)O[Si](C)(C)O1 |  | inactive
12 | CCCc1cc(=O)[nH]c(=S)[nH]1 |  | inactive
13 | O=c1[nH]cc(F)c(=O)[nH]1 |  | inactive
14 | COCCOCCOC |  | inactive
15 | CCCCCCCCCCCCCCCCCC(=O)O |  | inactive
16 | Cc1ccc(C)c(O)c1C |  | inactive
17 | Cc1cccc([N+](=O)[O-])c1C |  | inactive

Row | SMILES | AC50 | outcome
18 | CNCc1cc(F)ccc1Oc1ccc(Cl)c(Cl)c1 |  | inactive
19 | Nc1ccc2c(c1)C(=O)c1ccccc1C2=O | 3.51 µM (active) | 
20 | COc1ccc(C)cc1N |  | inactive
21 | CCCCCCCC=O | 15.6 µM (active) | 
22 | Cc1ccc(C(C)C)c(O)c1 |  | inactive
23 | C[C@]12C=CC(=O)C=C1CC[C@@H]1[C@@H]2C(=O)C[C@@]2(C)[C@H]1CC[C@]2(O)C(=O)CO |  | inactive
24 | CC1=C(/C=C/C(C)=C/C=C/C(C)=C/CO)C(C)(C)CCC1 |  | inactive
25 | COc1cc(C=O)ccc1O |  | inactive
26 | CCCCCCC(=O)OCC |  | inactive
27 | CN1CCCC1=O |  | inactive
28 | NCCO |  | inactive
29 | Cc1cc(=O)[nH]c(=S)[nH]1 |  | inactive
30 | Cc1cccc(C)c1O |  | inactive
31 | CCCCCC(=O)O |  | inactive
32 | Cc1ccc(C)c(C)c1 |  | inactive
33 | C=CCc1ccc(O)c(OC)c1 |  | inactive
34 | Cc1ccc2ncccc2c1 |  | inactive

From PubChem BioAssay (EPA / NIEHS)
